Measured values from PubChem BioAssay (EPA / NIEHS).
“And” between values parts separate entries of the source, which are not always exact repeats. Equal entries are not always repeated. Inconclusive results are not listed. Where a structure was tested more than once in an assay, its records may differ in their call. The source made the active and inactive calls. The calls were made as follows, unless noted: active = hit-call score of the fitted dose curve at least 0.9, where 1 is the maximum; inactive = score below 0.9.

How the values were obtained:
[1] = biological target: Bile acid receptor (Homo sapiens) (UniProt Q96RI1); test: ATG_FXR_TRANS: Attagene TRANS-FACTORIAL HepG2 Assay for Farnesoid X Receptor (FXR) (AID 2282979; active = hit-call score of the fitted dose curve at least 0.9, where 1 is the maximum;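 also: hits raise reporter mRNA above DMSO so AC50 marks FXR activation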); details: HepG2 Attagene TRANS FXR-GAL4 reporter transcription
Outline: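 Chimeric FXR-GAL4 activity in transiently transfected human HepG2 liver cells is scored as induction of reporter mRNA after 24 h of dosing. Detection uses RT-PCR with fluorescent labelling and capillary electrophoresis, with DMSO serving as baseline.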

[2] = biological target: Oxysterols receptor LXR-beta (Homo sapiens) (UniProt P55055); test: ATG_LXRb_TRANS: Attagene TRANS-FACTORIAL HepG2 Assay for human Liver X Receptor beta (LXRb) (AID 2282981; active = hit-call score of the fitted dose curve at least 0.9, where 1 is the maximum); details: HepG2 Attagene TRANS GAL4-LXRb reporter, mRNA
Outline: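 HepG2 cells transiently transfected with multiple reporter transcription units carrying chimeric NR-Gal4 proteins acting on GAL4-UAS reporters; compound exposure 24 h. Reporter mRNA quantified by RT-PCR, 6-FAM labelling, HpaI digestion and capillary electrophoresis; gain of signal versus DMSO.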

[3] = biological target: Hepatocyte nuclear factor 4-alpha (Homo sapiens) (UniProt P41235); test: ATG_HNF4a_TRANS: Attagene TRANS-FACTORIAL HepG2 Assay for human Hepatocyte Nuclear Factor 4 alpha (HNF4a) (AID 2282982; active = hit-call score of the fitted dose curve at least 0.9, where 1 is the maximum); details: HepG2 HNF4a transactivation reporter, mRNA readout
Outline: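 HepG2 cells transiently transfected with multiplexed GAL4-UAS reporter units responsive to chimeric NR-GAL4 proteins; compound exposure 24 h. Reporter mRNA quantified by RT-PCR, 6-FAM labelling, HpaI digestion and capillary electrophoresis; gain of signal versus DMSO baseline.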

[4] = ATG_M_06_TRANS: Attagene TRANS-FACTORIAL HepG2 Assay for M06 Transcription Factor (Internal Marker) (AID 2282983; active = hit-call score of the fitted dose curve at least 0.9, where 1 is the maximum;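 also: reporter transcript level by RT-PCR then capillary electrophoresis fluorescence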); details: HepG2 Attagene TRANS M06 internal marker reporter
Outline: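 Measured by capillary electrophoresis of fluorescently labelled RT-PCR products, this endpoint reflects reporter mRNA in HepG2 cells harbouring exogenous NR-GAL4 reporter constructs after 24 h exposure, with DMSO as baseline.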

[5] = ATG_M_32_TRANS: Attagene TRANS-FACTORIAL HepG2 Assay for M32 Transcription Factor (Internal Marker) (AID 2282984; active = hit-call score of the fitted dose curve at least 0.9, where 1 is the maximum;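 also: transcript level of a background control reporter unit measured by RT-PCR and capillary electrophoresis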); details: HepG2 Attagene TRANS M32 internal marker reporter
Outline: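 HepG2 cells transiently transfected with multiple GAL4-UAS reporter transcription units, dosed for 24 hours; reporter mRNA quantified by RT-PCR, 6-FAM primer extension, HpaI digestion and capillary electrophoresis. Gain-of-signal fitted versus DMSO baseline; internal background-control marker.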

[6] = biological target: Nuclear receptor subfamily 4 group A member 2 (Homo sapiens) (UniProt P43354); test: ATG_NURR1_TRANS: Attagene TRANS-FACTORIAL HepG2 Assay for human Nuclear Receptor Related Protein 1 (NURR1) (AID 2282985; active = hit-call score of the fitted dose curve at least 0.9, where 1 is the maximum); details: HepG2 Attagene TRANS reporter, mRNA readout
Outline: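 HepG2 cells transiently transfected with GAL4-UAS reporter units and chimeric NR-Gal4 constructs; chemical exposure 24 h. Reporter mRNA quantified by RT-PCR, fluorescent labelling and capillary electrophoresis; gain of signal fitted relative to DMSO baseline.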

[7] = biological target: Transcriptional activator Myb (Homo sapiens) (UniProt P10242); test: ATG_Myb_CIS: Attagene CIS-FACTORIAL HepG2 Assay for human Myeloblastosis (Myb) Proto-Oncogene Transcription Factor (AID 2282986); details: HepG2 Attagene CIS-FACTORIAL Myb reporter transcription; actives raise or lower the signal
Outline: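 HepG2 cells were transiently transfected with cis-regulated multiple reporter transcription units reflecting endogenous Myb activity, then exposed to compound for 24 hours. Reporter mRNA was measured by RT-PCR with capillary electrophoresis; bidirectional fitting versus DMSO baseline.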

[8] = biological target: Nuclear respiratory factor 1 (Homo sapiens) (UniProt Q16656); test: ATG_NRF1_CIS: Attagene CIS-FACTORIAL HepG2 Assay for human Nuclear Respiratory Factor 1 (NRF1) Orphan Gene (AID 2282987); details: HepG2 NRF1 cis-element reporter, Attagene multiplex; actives raise or lower the signal
Outline: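 HepG2 cells transiently transfected with multiple reporter transcription units under cis-regulatory promoter control, so endogenous transcription-factor activity is read. After 24 h compound exposure, reporter mRNA quantified by RT-PCR, fluorescent labelling, HpaI digestion and capillary electrophoresis; bidirectional fitting versus DMSO.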

[9] = ATG_NFI_CIS: Attagene CIS-FACTORIAL HepG2 Assay for human Nuclear Factor I (NFI) (AID 2282989); details: HepG2 cis-regulatory reporter, NFI response element transcription; actives raise or lower the signal
Outline: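 Reporter transcription driven by endogenous transcription factors in HepG2 cells; 24 h treatment. Quantitation by labelled RT-PCR fragments on capillary electrophoresis, gain- or loss-of-signal relative to DMSO.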

[10] = biological target: Myc proto-oncogene protein (Homo sapiens) (UniProt P01106); test: ATG_Myc_CIS: Attagene CIS-FACTORIAL HepG2 Assay for human Myelocytomatosis (Myc) Proto-Oncogene Transcription Factor (AID 2282990); details: HepG2, Attagene cis-reporter transcription factor activity; actives raise or lower the signal
Outline: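 HepG2 cells transiently transfected with multiple cis-promoter-driven reporter transcription units, so endogenous TF activity is read. After 24 h compound exposure, reporter mRNA was quantified by RT-PCR, 6-FAM labelling, HpaI digestion and capillary electrophoresis; bidirectional fit versus DMSO.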

[11] = ATG_NRF2_ARE_CIS: Attagene CIS-FACTORIAL HepG2 Assay for human Nuclear Factor Erythroid 2 Related Factor 2 (NFR2) response to Antioxidant Response Elements (ARE) (AID 2282992); details: HepG2 Attagene ARE/NRF2 reporter, transcription factor activity; actives raise or lower the signal;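 as to AC50: reporter mRNA level measured by RT-PCR and capillary electrophoresis fluorescence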
Outline: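 Transient MRTU transfection of HepG2; 24 h compound exposure; TriZol RNA, RT with oligo(dT), PCR, 6-FAM primer extension, HpaI cut, CE. Bidirectional fit vs DMSO.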

[12] = ATG_Oct_MLP_CIS: Attagene CIS-FACTORIAL HepG2 Assay for human Octamer-Binding Transcription Factor (Oct) (AID 2282993); details: HepG2 Attagene cis-factorial Oct reporter, mRNA; actives raise or lower the signal
Outline: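 Transfected HepG2 cells, 24 h treatment. Reporter mRNA quantified by RT-PCR–capillary electrophoresis; bidirectional fitting against DMSO.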

[13] = biological target: Cellular tumor antigen p53 (Homo sapiens) (UniProt P04637); test: ATG_p53_CIS: Attagene CIS-FACTORIAL HepG2 Assay for human p53 Transcription Factor (AID 2282994); details: HepG2 p53 cis-element reporter, Attagene mRNA; actives raise or lower the signal
Outline: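 HepG2, transient MRTU transfection (cis promoter elements, endogenous TFs); 24 h dosing; RNA isolation, RT-PCR, 6-FAM primer extension, HpaI digest, CE fluorescence; bidirectional fit vs DMSO.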

[14] = BSK_3C_TissueFactor: BioMAP Diversity Plus: 3C Assay for Tissue Factor Biomarker Activity (AID 2282997); details: BioMAP 3C HUVEC, tissue factor biomarker readout; actives raise or lower the signal
Outline: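 Values derive from bidirectional curve fitting against DMSO of Tissue Factor ELISA signals, taken 24 h after dosing primary human umbilical vein endothelial cells.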

[15] = BSK_3C_uPAR: BioMAP Diversity Plus: 3C Assay for Urokinase-type plasminogen activator receptor (uPAR) Biomarker Activity (AID 2282998); details: BioMAP 3C HUVEC, uPAR biomarker ELISA; actives raise or lower the signal
Outline: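 Readout: ELISA for surface uPAR. System: human umbilical vein endothelial primary cells, 24 h after chemical exposure. Analysis: bidirectional fit, DMSO baseline.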

[16] = BSK_3C_VCAM1: BioMAP Diversity Plus: 3C Assay for Vascular cell adhesion molecule 1 (VCAM1) Biomarker Activity (AID 2282999); details: BioMAP 3C HUVEC, VCAM1 ELISA, cytokine-stimulated; actives raise or lower the signal
Outline: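 Human umbilical vein endothelial cells were dosed with compound for 24 h, after which cell-surface VCAM-1 was quantified by ELISA. Bidirectional curve fitting used DMSO as negative control and activity baseline.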

[17] = BSK_4H_Eotaxin3: BioMAP Diversity Plus: 4H Assay for Eotaxin 3 Biomarker Activity (AID 2283000); details: primary human endothelial cells (HUVEC); actives raise or lower the signal
Outline: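 Endothelial primary cells (human umbilical vein) exposed to compound for 24 h. ELISA detection of Eotaxin-3.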

[18] = biological target: human Peroxisome Proliferator-activated Receptor alpha (PPARa), PPARA (gene 5465) (UniProt Q07869); test: ATG_PPARa_TRANS: Attagene TRANS-FACTORIAL HepG2 Assay for human Peroxisome Proliferator-activated Receptor alpha (PPARa) (AID 2283001; active = hit-call score of the fitted dose curve at least 0.9, where 1 is the maximum;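 as to AC50: potency for gain of reporter signal over DMSO so agonist or activator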)
Outline: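 HepG2 cells transiently transfected with multiplexed GAL4-UAS reporter units and chimeric NR-Gal4 constructs were dosed for 24 h. Reporter mRNA was measured by RT-PCR with fluorescent labelling and capillary electrophoresis; gain of signal fitted against DMSO.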

[19] = ATG_NF_kB_CIS: Attagene CIS-FACTORIAL HepG2 Assay for human Nuclear Factor Kappa B (NF-kB) (AID 2282991); details: HepG2 Attagene cis-factorial NF-kB reporter mRNA; actives raise or lower the signal
Outline: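 HepG2 cells transiently transfected with multiplexed cis-element reporter units measuring endogenous transcription factor activity; reporter mRNA read 24 h after dosing by RT-PCR, fluorescent labelling, HpaI digestion and capillary electrophoresis. Bidirectional fit against DMSO baseline.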

Measured: AC50

Sequence of Nuclear receptor subfamily 4 group A member 2 (Homo sapiens) (P43354 whole entry, looked up, the tested form may be a part): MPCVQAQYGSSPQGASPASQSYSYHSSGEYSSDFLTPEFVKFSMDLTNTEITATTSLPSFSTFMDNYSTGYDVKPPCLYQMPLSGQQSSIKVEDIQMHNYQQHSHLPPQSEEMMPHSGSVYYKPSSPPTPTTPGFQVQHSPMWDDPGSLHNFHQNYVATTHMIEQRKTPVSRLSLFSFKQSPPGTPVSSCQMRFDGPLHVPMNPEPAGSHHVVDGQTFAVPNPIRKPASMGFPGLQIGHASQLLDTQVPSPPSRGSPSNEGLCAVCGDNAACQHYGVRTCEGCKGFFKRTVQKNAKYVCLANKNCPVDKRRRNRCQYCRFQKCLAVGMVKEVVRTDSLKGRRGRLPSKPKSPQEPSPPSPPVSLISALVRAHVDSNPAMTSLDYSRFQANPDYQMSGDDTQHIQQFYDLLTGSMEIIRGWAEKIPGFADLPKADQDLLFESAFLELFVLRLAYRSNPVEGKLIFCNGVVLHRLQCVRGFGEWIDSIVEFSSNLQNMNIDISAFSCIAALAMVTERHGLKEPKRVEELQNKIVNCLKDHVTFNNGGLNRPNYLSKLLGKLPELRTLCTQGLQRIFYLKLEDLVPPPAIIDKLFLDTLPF
Sequence of Nuclear respiratory factor 1 (Homo sapiens) (Q16656 whole entry, looked up): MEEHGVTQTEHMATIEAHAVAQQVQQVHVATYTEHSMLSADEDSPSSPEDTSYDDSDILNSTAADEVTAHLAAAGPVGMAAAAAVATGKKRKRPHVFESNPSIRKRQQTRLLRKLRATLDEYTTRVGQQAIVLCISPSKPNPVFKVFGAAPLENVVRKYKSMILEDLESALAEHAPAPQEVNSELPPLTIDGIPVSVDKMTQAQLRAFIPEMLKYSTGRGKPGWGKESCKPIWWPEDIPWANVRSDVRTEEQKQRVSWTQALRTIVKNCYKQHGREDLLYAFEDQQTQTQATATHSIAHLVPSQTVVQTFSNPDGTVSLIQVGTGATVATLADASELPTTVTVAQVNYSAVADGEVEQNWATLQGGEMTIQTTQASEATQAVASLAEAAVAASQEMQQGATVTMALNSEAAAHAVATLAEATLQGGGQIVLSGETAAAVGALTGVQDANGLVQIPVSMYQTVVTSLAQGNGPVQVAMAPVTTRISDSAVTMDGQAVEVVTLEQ
Sequence of Cellular tumor antigen p53 (Homo sapiens) (P04637 whole entry, looked up): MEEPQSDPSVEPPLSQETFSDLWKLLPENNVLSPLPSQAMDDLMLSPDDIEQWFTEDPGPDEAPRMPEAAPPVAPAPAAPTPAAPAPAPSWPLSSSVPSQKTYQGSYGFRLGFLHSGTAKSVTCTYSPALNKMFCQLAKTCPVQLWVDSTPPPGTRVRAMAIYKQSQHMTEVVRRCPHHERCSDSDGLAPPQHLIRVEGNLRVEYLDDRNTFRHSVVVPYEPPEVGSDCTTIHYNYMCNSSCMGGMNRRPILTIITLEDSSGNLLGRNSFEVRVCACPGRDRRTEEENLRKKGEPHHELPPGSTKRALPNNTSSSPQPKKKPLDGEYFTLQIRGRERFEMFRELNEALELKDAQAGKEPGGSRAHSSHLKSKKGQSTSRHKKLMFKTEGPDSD
Sequence of Myc proto-oncogene protein (Homo sapiens) (P01106 whole entry, looked up): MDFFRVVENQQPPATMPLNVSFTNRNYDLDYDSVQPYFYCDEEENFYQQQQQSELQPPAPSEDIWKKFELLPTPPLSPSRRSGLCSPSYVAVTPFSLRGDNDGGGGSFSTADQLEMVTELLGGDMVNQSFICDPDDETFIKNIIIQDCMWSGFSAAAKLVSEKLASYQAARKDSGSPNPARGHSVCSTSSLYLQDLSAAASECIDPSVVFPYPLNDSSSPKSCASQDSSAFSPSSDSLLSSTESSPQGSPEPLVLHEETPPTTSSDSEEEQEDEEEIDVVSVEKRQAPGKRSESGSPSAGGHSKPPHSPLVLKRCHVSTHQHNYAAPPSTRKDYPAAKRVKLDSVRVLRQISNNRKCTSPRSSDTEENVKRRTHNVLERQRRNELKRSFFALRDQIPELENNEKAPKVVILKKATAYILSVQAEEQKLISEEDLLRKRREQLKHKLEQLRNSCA
Sequence of human Peroxisome Proliferator-activated Receptor alpha (PPARa), PPARA (gene 5465) (Q07869 whole entry, looked up, the tested form may be a part): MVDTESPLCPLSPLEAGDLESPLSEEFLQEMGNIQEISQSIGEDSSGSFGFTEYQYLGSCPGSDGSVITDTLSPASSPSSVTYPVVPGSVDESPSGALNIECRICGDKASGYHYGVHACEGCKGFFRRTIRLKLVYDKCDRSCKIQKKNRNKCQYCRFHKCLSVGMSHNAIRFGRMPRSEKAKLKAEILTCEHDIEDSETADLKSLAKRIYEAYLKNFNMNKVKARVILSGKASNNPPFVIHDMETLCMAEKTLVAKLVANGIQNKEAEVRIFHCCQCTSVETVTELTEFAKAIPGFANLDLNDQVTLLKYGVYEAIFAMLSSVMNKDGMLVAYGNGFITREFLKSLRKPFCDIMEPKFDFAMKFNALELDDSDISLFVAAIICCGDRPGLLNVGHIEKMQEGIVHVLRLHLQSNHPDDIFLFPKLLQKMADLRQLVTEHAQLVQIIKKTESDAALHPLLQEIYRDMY
Sequence of Oxysterols receptor LXR-beta (Homo sapiens) (P55055 whole entry, looked up, the tested form may be a part): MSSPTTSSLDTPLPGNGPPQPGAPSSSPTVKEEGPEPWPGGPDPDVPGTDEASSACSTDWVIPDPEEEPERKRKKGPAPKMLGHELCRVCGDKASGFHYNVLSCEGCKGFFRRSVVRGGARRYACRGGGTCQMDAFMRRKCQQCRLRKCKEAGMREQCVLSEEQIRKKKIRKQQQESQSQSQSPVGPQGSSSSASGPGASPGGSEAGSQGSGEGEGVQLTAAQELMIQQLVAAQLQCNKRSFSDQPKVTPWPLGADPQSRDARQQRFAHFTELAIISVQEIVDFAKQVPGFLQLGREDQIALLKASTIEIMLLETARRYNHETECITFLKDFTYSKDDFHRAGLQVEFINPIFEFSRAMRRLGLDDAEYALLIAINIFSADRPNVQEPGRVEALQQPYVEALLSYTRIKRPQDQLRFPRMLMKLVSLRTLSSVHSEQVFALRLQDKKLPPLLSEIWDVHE
Sequence of Hepatocyte nuclear factor 4-alpha (Homo sapiens) (P41235 whole entry, looked up, the tested form may be a part): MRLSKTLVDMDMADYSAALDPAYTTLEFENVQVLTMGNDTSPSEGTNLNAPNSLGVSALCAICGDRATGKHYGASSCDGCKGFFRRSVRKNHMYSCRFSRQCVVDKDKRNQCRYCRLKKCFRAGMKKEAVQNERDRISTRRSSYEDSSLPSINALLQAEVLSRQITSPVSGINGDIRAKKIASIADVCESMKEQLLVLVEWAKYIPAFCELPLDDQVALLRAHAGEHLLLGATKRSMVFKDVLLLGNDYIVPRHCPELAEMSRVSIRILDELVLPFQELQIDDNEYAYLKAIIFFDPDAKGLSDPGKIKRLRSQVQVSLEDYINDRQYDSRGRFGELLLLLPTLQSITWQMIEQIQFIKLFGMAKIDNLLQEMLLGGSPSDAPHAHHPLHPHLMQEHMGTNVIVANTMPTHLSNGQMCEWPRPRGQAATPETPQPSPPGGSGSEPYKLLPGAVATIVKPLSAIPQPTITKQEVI
Sequence of Bile acid receptor (Homo sapiens) (Q96RI1 whole entry, looked up, the tested form may be a part): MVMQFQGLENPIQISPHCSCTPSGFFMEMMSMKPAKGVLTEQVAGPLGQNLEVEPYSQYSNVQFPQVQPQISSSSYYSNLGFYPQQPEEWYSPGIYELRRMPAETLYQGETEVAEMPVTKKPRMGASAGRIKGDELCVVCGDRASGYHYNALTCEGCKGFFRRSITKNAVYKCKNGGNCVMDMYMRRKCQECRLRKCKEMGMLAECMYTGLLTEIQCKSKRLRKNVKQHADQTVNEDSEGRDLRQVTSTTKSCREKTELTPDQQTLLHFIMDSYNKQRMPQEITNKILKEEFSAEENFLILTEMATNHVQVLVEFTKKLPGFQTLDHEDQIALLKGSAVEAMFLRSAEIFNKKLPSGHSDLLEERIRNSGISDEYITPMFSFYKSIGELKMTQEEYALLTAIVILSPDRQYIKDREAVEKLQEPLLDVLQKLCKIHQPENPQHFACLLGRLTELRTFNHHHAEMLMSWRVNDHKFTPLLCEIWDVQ
Sequence of Transcriptional activator Myb (Homo sapiens) (P10242 whole entry, looked up): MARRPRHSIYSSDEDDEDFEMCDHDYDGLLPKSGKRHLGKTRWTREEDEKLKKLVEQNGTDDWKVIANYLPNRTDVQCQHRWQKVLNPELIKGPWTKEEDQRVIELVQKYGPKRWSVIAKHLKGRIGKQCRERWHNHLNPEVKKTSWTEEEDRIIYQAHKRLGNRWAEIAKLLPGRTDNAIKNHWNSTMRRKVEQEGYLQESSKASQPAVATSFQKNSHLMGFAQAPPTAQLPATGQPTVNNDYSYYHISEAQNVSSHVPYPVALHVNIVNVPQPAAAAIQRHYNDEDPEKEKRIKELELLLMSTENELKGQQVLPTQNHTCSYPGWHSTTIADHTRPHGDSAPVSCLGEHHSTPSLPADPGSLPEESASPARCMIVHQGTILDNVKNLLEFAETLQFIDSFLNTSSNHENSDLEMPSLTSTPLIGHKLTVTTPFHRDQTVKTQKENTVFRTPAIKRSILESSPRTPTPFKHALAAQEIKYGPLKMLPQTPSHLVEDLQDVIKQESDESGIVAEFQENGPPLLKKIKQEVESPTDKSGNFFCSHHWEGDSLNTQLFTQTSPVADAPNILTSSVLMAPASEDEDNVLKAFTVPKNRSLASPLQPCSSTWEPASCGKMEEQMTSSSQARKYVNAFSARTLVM

CCCCOC(=O)c1ccc(O)cc1
inactive: [1] | [2] | [3] | [4] | [5] | [6] | [7] | [8] | [9] | [10] | [11] | [12] | [13] | [15] | [16] | [17] | [18]
active: [1] 66.1 µM | [6] 100 µM | [7] 162 µM | [8] 100 µM | [9] 100 µM | [10] 100 µM | [11] 100 µM and 26.2 µM | [12] 116 µM | [14] 7.85 µM

CCCCCCCCOC(=O)c1cc(O)c(O)c(O)c1
active: [1] 43 µM | [6] 24.2 µM | [11] 5.96 µM | [14] 20 µM | [15] 36.3 µM | [16] 32.5 µM | [17] 17.3 µM | [18] 33.4 µM
not listed: [5] | [12]
inactive: all other assays above

Cc1ncc(CO)c(CO)c1O
not listed: [3] | [5] | [12] | [19]
inactive: all other assays above

OC12N=C(c3ccccc3)SC1Cc1cc(Cl)ccc12 (stereo not drawn)
active: [11] 3.75 µM | [14] 5.1 µM | [17] 20 µM
not listed: [4] | [19]
inactive: all other assays above

COCC(C)OCC(C)OCC(C)O (stereo not drawn)
not listed: [2] | [3] | [5] | [12]
inactive: all other assays above

CCCC(=O)OCCC(C)C
active: [7] 1.84 µM
not listed: [3] | [5] | [6] | [18]
inactive: all other assays above

Cc1cn([C@H]2C[C@H](N=[N+]=[N-])[C@@H](CO)O2)c(=O)[nH]c1=O
not listed: [5] | [6]
inactive: all other assays above

CC[C@H](NC(=O)c1cc(F)ccc1NS(=O)(=O)c1cccc2cccnc12)c1ccccc1
active: [11] 0.13 µM
not listed: [2] | [3] | [5] | [18]
inactive: all other assays above

CCN(Cc1cccnc1)C(=O)c1cccc(Cl)c1[C@]1(C)C(=O)N(Cc2ccc(OC)cc2OC)c2ccc(Cl)cc21
inactive: [4] | [7] | [9] | [10] | [19]
active: [1] 2.58 µM | [6] 8.74 µM | [8] 9.65 µM | [11] 5.87 µM | [13] 4.98 µM | [14] 9.45 µM | [15] 5.85 µM | [16] 7.09 µM | [17] 11.4 µM

CC1(C)NC(=O)N(c2ccc([N+](=O)[O-])c(C(F)(F)F)c2)C1=O
active: [11] 68.8 µM and 22 µM and 46 µM
inactive: [1] | [2] | [3] | [4] | [6] | [7] | [8] | [9] | [10] | [11] | [12] | [13] | [14] | [15] | [16] | [17] | [18]

Cc1cccc2ccccc12
inactive: all assays above
